In the supplement of paper PMC3334620:
In all, about 33,000 sequences were measured (“E-score (-0.5 to 0.5)”: median about -0.041, highest 2% from about 0.37 on). The list comes from a sample in which the highest values are over-represented; it also holds similar and randomly drawn sequences.

molecular target: T1, Ecm22 (UniProt Q05958); assay: PBM E-score (8-mer binding enrichment) (E-score (-0.5 to 0.5)); higher = stronger / more preferred TF binding; details: protein concentration: 200 nM; construct: GST-full length
T1 sequence: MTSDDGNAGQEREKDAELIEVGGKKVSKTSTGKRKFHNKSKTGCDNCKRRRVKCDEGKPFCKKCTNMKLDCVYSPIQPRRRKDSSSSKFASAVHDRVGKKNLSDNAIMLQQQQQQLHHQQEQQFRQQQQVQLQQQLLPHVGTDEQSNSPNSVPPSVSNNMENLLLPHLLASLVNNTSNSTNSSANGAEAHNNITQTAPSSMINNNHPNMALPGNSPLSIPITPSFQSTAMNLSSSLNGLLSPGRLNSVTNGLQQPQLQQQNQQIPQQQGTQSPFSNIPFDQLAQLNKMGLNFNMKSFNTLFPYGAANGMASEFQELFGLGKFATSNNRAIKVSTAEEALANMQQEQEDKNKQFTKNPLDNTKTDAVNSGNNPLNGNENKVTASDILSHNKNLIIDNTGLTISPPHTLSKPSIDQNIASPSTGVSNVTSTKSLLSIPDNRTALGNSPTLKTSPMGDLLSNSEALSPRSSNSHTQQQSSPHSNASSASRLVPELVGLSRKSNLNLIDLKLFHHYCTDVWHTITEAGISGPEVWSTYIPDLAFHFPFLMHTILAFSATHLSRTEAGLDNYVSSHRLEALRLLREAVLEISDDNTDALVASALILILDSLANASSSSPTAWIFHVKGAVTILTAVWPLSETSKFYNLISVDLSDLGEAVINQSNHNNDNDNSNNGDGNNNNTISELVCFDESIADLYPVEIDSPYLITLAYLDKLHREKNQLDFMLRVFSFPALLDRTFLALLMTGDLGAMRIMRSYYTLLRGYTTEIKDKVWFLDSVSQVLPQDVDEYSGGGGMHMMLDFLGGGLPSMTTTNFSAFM
Outline: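 Using PURExpress in vitro transcription/translation, GST-tagged yeast transcription factors were made in full-length or DNA-binding-domain form. These were applied at about 100-200 nM to double-stranded universal all-10-mer Agilent arrays, and bound protein was detected with fluorescent anti-GST. Scans were normalised with masliner before the Universal PBM Analysis Suite assigned E-scores to ungapped eight-base words pooled with their reverse complements.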

Sequence	PBM E-score
GTATCGAA	0.161
AGGACCAA	-0.168
GCGGTAAA	0.173
AATACGAG	0.457
CAATCTAG	-0.0844
TACGAGAA	0.462
CACGGACG	-0.0335
ACGACAGG	0.339
CGTATAGA	0.458
CGTACGCC	0.3
ACGAGTTG	0.371
ATTAACGA	0.402
CTGAAGAC	0.056
CCGTACAC	0.33
GCATACGA	0.446
CACATACG	0.335
CAGGAAAA	-0.019
GACGAGGA	0.175
ACGGCCCG	0.208
GTAAACCA	0.0466
ATCGATTG	0.0987
CCATACGC	0.218
ACCGTCGA	-0.216
GAGAGCAC	-0.00667
AATCGAGG	0.0537

Sequence	PBM E-score
AGCCCTGG	-0.233
CAACGAAA	0.278
GCGGTTAA	-0.0219
CCCGTTTA	0.433
CTATCGAA	0.0456
CGTTCGTC	0.314
CTGAACCC	0.0346
GACGAGAC	0.029
CCTCGTGA	0.201
AACCTCTT	-0.0421
ATCATCAT	0.0455
CCGTTCCA	0.373
AGGTTTGC	-0.153
AAGAACCT	-0.208
GTAACCTA	0.00094
GTCTCGAA	-0.00716
CCTCTAAA	-0.193
CAAGCCGC	-0.0639
CACGAGCC	0.143
ATTTCGTA	0.444
GCGAGAGC	0.182
ACCTCACA	-0.106
AGCGTTCC	0.2
AGGAGTTG	0.0179
GGTAAACA	0.129

Sequence	PBM E-score
ACTGTGAG	-0.105
AAAATACA	-0.0245
ACGGTACT	0.0921
ATTGTACC	0.00485
TAGTACGA	0.443
CGGTTTTA	0.072
AAGTATAT	0.0727
ACGAAACG	0.411
CTTTCGTA	0.428
AAACGGCA	0.294
AGTACACC	0.0652
AAGGAGGC	-0.319
CAGCGAGA	0.0257
CCGTATCC	0.337
GCGGTATA	-0.0371
AGCGTATA	0.366
ACTACGGC	-0.0479
TCGTTAAA	0.44
CCCAGGTC	-0.218
AGGAACGC	0.208
CCCCGTAG	0.0215
CCAGTCAA	-0.166
GGGTACCA	-0.317
GAACTTGC	-0.0845
AATACGAT	0.384

Sequence	PBM E-score
CCCTGGAC	-0.193
CAGCCTCA	-0.00094
CTATTCGA	0.0817
CTCGGTTC	0.265
GTCGCTAA	0.289
CCTTCCCG	-0.043
TACGAACA	0.452
GTACGGCA	0.395
GAAGTATC	0.0371
ACGACAAG	0.334
CAACGAGC	0.336
CCAGGTCC	-0.192
CCTAAACA	-0.149
TAGGACGA	-0.216
ACAATGGA	-0.0436
AGACAAAG	0.0946
GACGATAC	0.127
GGGGTTAC	0.0772
AGGAGCTC	-0.0307
GCAGTGCC	-0.179
AGTACCTC	-0.19
ACGATCAG	0.224
CGTATGAG	0.354
CGGAACAA	0.168
GCGTAGAA	-0.0103

Sequence	PBM E-score
TGCGAGCA	0.238
ACCCTTGG	-0.233
ACTCGTTA	0.348
GACGAATC	0.106
GCTGCTAC	0.124
CAGGACGA	-0.283
AATCGATT	0.0191
CGTATTTA	0.369
CGATTCGC	0.221
CCTAGAAG	-0.187
ATTCTACA	0.0155
ATCCAAGC	-0.231
AGACAGCA	-0.143
CTGAACTA	-0.092
AGTGTCCG	0.0467
GACGATAA	0.0921
AGTATATC	0.122
AAATCGTA	0.393
TCCCTAAA	-0.00662
ATACGGTA	0.383
AGTACGAG	0.456
TAGACCGA	0.175
CACGAATC	0.0959
ATCGTTTG	0.414
ACGTTCTA	0.0664

Sequence	PBM E-score
AGGAGGCG	-0.229
CTGAACGA	0.456
ACGATACT	0.313
CAAACGAA	0.438
AATAAACG	0.41
TGTATCAA	-0.0485
ACACGGTG	-0.0453
GAGCGGGC	-0.0404
ACGAGCGT	0.389
GATAGACC	0.0888
CGTATACA	0.46
ATACGGAA	0.374
ACGTATTG	0.22
CCGTAACA	0.2
GGCGTACC	0.279
ACGAGACA	0.315
ACGGCACT	0.0515
AAGAAAAC	0.0702
TACTCACA	-0.0537
CGTAAACC	0.366
GATACGGC	0.32
AGGTACGG	0.424
ACACGACC	0.186
AAAACGAT	0.257
ACACATTA	0.031

Sequence	PBM E-score
ACGAACAG	0.282
AGCGACGA	0.195
GATATGCC	-0.108
ACGAGTAT	0.382
AGTTTGGC	-0.00953
CATTACCG	-0.025
AAGGAACC	0.0815
CCTCGTCA	0.232
AATGGGGG	-0.268
AGACCTTG	-0.252
ATTTCTGA	-0.286
AGCTCAGG	-0.211
AAACGACC	0.45
ACATCTAT	0.0869
GCCCGGCC	-0.229
AACGCCGC	-0.00584
CGGCCGTA	0.34
AAATACGA	0.451
AATCTCGT	0.386
AGGTATTA	-0.0627
ACGGCGAG	0.214
CCCGTACA	0.368
